Results as given in ChEMBL document CHEMBL3988442, “University of Dundee, Small-Polar-MMV Screening Library” (2021).
For some assays here: Measured potencies and affinities stand elsewhere.

What was measured:
Parameters in all cases: scale not given: direction of the effect not stated beside the values
[1] = target: Protein translocase subunit SecA (Escherichia coli (strain K12)) (UniProt P10408); experiment: Assay to Identify E. coli SecA ATPase Inhibitors; assay type: functional; settings: 30 µM
Sequence of Protein translocase subunit SecA (Escherichia coli (strain K12)) (P10408 whole entry): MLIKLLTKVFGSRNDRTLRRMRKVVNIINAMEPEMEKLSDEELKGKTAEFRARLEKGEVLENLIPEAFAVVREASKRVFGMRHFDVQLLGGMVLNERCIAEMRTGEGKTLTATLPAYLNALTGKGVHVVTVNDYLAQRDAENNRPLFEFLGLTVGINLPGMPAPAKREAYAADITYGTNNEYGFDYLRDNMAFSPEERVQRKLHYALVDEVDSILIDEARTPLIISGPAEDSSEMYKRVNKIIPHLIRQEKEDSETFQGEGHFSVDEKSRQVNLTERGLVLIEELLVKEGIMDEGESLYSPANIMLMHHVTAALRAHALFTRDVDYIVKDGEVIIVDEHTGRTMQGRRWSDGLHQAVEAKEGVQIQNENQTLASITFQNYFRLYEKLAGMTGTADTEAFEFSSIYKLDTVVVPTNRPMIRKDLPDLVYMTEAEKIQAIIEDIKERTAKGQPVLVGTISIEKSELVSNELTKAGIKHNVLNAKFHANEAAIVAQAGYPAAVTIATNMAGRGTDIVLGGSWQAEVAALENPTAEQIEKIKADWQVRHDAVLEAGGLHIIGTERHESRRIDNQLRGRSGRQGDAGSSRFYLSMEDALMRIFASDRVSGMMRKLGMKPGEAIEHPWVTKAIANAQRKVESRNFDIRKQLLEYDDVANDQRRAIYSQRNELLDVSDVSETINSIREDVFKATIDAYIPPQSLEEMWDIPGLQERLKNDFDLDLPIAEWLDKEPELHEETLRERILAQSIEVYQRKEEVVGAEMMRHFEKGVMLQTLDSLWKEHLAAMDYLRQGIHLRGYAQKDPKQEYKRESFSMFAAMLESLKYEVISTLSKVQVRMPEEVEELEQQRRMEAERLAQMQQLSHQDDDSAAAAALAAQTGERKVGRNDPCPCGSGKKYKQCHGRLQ

[2] = target: T1, Ubiquitin-activating enzyme e1, putative (Leishmania donovani (strain BPK282A1)) (UniProt E9BSI1); experiment: Leishmania donovani Ubiquitin Activating Enzyme (LdE1); assay type: functional; settings: 30 µM
T1 sequence (whole entry): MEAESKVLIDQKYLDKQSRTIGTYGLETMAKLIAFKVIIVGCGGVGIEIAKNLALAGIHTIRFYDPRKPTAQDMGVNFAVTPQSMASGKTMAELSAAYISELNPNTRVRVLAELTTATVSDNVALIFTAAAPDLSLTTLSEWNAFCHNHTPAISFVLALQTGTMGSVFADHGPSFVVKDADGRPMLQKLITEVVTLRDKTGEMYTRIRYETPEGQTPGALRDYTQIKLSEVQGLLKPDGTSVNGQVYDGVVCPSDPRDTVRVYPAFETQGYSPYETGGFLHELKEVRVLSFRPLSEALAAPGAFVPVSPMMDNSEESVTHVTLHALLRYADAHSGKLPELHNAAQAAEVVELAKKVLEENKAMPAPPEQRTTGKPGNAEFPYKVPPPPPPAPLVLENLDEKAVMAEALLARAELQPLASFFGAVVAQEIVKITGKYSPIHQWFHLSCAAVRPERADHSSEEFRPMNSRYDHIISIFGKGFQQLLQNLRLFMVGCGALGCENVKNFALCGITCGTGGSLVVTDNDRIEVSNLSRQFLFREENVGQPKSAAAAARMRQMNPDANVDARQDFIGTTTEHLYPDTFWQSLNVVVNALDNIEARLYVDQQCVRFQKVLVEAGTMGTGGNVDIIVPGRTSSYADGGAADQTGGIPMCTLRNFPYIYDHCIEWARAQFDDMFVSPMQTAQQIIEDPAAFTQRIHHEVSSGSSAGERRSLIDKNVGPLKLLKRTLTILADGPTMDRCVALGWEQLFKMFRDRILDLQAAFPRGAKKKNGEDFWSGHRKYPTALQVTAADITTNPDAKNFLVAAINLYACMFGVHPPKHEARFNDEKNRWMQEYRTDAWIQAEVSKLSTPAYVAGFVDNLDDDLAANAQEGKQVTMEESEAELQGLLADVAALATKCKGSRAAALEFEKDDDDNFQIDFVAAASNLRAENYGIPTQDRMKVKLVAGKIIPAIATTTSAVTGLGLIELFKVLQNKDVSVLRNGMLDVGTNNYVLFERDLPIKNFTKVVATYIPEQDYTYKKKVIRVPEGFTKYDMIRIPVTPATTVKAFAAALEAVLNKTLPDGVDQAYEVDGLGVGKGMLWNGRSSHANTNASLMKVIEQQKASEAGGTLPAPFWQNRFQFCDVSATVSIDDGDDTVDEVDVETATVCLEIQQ

[3] = target: AMP-activated protein kinase, AMPK (Homo sapiens) (UniProt P54646+O43741+P54619+Q9UGJ0+Q9Y478+Q13131+Q9UGI9); experiment: AMP-dependent Kinase enzyme assay. An in vitro enzyme assay that detects ADP turnover that is directly proportional to AMPK activity. This uses naive AMPK that is activated during the assay with MK-8722; assay type: functional; settings: 30 µM
[4] = target: Sialic acid-binding Ig-like lectin 9 (Homo sapiens) (UniProt Q9Y336); experiment: Hs-Siglec9 ALPHAscreen SOP 20170721; settings: 10 µM
Sequence of Sialic acid-binding Ig-like lectin 9 (Homo sapiens) (Q9Y336 whole entry): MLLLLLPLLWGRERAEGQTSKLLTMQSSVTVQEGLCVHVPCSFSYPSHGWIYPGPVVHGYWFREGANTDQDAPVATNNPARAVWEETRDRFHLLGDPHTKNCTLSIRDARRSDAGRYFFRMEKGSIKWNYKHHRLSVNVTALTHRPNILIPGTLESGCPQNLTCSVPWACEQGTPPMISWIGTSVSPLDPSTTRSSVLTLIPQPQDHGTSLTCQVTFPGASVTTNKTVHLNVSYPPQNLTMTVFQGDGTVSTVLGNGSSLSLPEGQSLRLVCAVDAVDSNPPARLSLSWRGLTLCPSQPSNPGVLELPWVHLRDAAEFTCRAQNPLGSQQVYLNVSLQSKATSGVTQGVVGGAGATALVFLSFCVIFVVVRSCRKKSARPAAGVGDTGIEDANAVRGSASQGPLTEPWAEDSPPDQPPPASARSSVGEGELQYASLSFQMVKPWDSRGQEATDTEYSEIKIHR

Trypanosoma cruzi = experiment: Trypanosoma cruzi phosphomannomutase and mannose-1-phosphate guanylyltransferase assay; assay type: functional; settings: 10 µM
[5] = target: T2, Arginase-2, mitochondrial (Homo sapiens) (UniProt P78540); experiment: in vitro enzyme assay to detect the production of urea directly proportional to the activity of Arginase II; assay type: functional; settings: 33.3 µM; further: in the data most compounds retested in dose-response had high values
T2 sequence (whole entry): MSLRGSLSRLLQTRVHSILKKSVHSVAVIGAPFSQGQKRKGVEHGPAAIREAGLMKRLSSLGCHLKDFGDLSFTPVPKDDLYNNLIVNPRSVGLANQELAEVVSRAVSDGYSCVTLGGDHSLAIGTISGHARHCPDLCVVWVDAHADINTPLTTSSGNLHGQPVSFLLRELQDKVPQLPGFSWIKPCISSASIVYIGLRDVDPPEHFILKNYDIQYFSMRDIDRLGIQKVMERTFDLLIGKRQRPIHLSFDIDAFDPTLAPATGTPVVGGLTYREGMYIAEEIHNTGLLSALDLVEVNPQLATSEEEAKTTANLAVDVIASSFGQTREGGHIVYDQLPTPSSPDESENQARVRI

[6] = target: T3, Proteasome subunit beta (Trypanosoma cruzi) (UniProt O96673); experiment: Trypanosoma cruzi proteasome chymotrypsin-like activity (TcProtChymo) assay.; further: in the data most compounds retested in dose-response had high values; assay type: functional; settings: 9.37 µM
T3 sequence (whole entry): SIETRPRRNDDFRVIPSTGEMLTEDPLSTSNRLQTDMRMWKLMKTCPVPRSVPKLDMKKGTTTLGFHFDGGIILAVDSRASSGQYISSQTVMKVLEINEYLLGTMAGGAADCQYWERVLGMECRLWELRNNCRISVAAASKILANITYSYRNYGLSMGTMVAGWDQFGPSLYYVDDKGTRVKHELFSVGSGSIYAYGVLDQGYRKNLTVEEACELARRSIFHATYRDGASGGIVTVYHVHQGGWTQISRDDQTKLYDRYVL

Homo sapiens = species on record: Homo sapiens; experiment: To identify inhibition of the IFN signalling (Jak-Stat) pathway via expression of an eGFP reporter gene under the control of an IFN-stimulated response element (ISRE) containing MxA promoter.; assay type: functional; settings: 30 µM
[7] = target: T4, Tyrosyl-tRNA synthetase, putative (Trypanosoma cruzi (strain CL Brener)) (UniProt Q4DSP6); experiment: Trypanosoma cruzi tyrosyl tRNA synthetase (TcYRS) _High Tyrosine SOP; assay type: functional; settings: 30 µM; further: in the data most compounds retested in dose-response had high values
T4 sequence (whole entry): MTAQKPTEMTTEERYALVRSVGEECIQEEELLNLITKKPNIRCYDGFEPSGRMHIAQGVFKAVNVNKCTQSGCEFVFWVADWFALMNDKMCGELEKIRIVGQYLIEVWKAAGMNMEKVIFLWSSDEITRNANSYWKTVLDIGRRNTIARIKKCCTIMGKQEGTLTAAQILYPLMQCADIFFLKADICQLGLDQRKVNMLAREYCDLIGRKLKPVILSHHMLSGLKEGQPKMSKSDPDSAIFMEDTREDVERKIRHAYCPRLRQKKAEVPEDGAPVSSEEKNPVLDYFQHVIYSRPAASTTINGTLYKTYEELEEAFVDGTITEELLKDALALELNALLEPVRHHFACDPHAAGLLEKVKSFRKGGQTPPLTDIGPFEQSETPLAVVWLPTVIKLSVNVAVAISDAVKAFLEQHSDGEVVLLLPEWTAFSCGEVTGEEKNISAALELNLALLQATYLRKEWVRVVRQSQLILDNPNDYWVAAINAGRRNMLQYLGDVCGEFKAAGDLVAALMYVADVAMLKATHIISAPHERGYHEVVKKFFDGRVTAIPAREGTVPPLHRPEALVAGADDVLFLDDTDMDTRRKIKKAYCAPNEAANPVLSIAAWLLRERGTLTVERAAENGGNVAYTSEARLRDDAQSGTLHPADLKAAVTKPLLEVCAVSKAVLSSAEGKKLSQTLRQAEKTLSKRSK

[8] = target: T4, Tyrosyl-tRNA synthetase, putative (Trypanosoma cruzi (strain CL Brener)); experiment: Trypanosoma cruzi tyrosyl tRNA synthetase (TcYRS) SOP; assay type: functional; settings: 30 µM
[9] = target: Chromo domain-containing protein 1 (Saccharomyces cerevisiae (strain ATCC 204508 / S288c) (Baker's yeast)) (UniProt P32657); experiment: ScCHD-1 Enzyme Inhibition Assay; assay type: functional; settings: 30 µM; further: in the data most compounds retested in dose-response had high values
Sequence of Chromo domain-containing protein 1 (Saccharomyces cerevisiae (strain ATCC 204508 / S288c) (Baker's yeast)) (P32657 whole entry, the tested form may be a part): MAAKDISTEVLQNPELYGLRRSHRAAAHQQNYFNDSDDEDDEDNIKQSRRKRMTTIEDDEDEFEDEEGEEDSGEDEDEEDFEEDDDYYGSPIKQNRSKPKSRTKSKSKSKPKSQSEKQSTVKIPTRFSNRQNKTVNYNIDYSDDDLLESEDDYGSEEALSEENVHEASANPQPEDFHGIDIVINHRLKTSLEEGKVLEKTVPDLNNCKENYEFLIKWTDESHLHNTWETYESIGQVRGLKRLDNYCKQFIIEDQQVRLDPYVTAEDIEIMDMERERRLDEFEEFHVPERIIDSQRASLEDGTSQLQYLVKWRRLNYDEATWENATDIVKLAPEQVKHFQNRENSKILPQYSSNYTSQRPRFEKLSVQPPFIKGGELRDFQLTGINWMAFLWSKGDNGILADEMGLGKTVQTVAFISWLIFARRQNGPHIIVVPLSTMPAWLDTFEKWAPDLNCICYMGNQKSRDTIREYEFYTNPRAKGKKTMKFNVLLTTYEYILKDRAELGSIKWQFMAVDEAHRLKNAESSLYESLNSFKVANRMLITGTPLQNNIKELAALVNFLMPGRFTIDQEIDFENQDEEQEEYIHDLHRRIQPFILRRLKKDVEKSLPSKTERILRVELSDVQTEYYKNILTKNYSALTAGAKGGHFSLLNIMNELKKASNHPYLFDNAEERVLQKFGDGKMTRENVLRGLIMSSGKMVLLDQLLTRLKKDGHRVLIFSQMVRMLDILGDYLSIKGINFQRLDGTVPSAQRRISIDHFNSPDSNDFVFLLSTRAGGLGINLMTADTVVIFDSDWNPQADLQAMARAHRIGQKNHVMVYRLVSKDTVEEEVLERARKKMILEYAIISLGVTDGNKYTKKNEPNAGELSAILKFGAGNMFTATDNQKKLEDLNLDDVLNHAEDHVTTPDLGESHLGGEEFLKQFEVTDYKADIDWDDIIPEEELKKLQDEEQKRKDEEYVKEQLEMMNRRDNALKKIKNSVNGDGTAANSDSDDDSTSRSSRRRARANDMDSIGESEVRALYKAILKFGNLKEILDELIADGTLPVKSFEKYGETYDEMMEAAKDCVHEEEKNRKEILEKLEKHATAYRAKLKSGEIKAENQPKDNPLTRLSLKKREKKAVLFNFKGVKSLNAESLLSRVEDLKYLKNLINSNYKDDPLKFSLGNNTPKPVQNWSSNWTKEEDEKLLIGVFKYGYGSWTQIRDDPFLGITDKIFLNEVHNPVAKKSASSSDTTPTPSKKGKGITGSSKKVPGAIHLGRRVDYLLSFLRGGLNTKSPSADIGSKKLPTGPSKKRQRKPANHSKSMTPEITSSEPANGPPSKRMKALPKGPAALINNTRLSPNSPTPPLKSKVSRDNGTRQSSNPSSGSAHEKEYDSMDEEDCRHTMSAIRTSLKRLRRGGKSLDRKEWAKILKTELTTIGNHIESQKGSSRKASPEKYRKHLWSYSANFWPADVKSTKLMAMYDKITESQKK

| SMILES | Percent Effect [1] | Percent Effect [2] | Percent Effect [3] | Percent Effect [4] | Percent Effect (Trypanosoma cruzi) | Percent Effect [5] | Percent Effect [6] | Percent Effect (Homo sapiens) | Percent Effect [7] | Percent Effect [8] | Percent Effect [9] |
| --- | --- | --- | --- | --- | --- | --- | --- | --- | --- | --- | --- |
| O=C(CCc1ccccc1)NCC1CCN(Cc2ccsc2)CC1 | -2.4% | 13% | 4.5% | -9.22% | -5.62% | 7.1% | 15.3% | 20.5% | 2.12% | 8.97% | -8.15% |
| CC(NC(=O)Cc1cccs1)c1nnc2n1CCCCC2 (configuration not stated) | -5.37% | 10.8% | 0.496% | 4.55% | 1.95% | -1.66% | -7.54% | -0.0451% | 3.96% | 15.8% | 1.56% |
| O=C(CCn1cccn1)N1C[C@@H]2CC[C@H](C1)N(Cc1ccccn1)C2=O | -3.32% | 5.41% | -4.57% | 4.2% | 2.51% | 0.476% | 1.72% | 3.77% | 5.82% | 14.6% | -3.35% |
| Clc1ccccc1C1(c2ccnc(-c3ccncc3)n2)CCNCC1 | -0.572% | 7.79% | 3.38% | 10.4% | -2.26% | -8.28% | 17% | 16.3% | 6.45% | 13.6% | 2.54% |
| CC(=O)NC1CCCN(C(=O)NCc2ccc(-c3ccn[nH]3)cc2)C1 (configuration not stated) | -4.57% | 21.1% | 2.99% | -2.61% | 3.83% | 0% | 12.4% | -12.3% | 8.37% | 23.5% | -8.05% |
| O=C1CCSCC(C(=O)N2CCOCC2)N1 (configuration not stated) | -5.1% | 2.74% | -1.73% | -8.51% | -2.74% | -0.455% | 5.5% | 16% | 2.15% | 7.5% | 0.585% |
| NC(=O)C1CN(C(=O)Nc2ccccc2-c2cccs2)CCO1 (configuration not stated) | -6.75% | 18.9% | -3.93% | 20.2% | 5.66% | -2.4% | -3.23% | 6.89% | 2.97% | 18.3% | -6.91% |
| O=C(c1ccn(-c2cccc(F)c2)n1)N1CCCC(n2cccn2)C1 (configuration not stated) | -4.17% | 2.6% | 4.13% | 0.275% | 5.78% | -1.05% | 13.3% | 2.64% | 0% | 7.06% | -16.1% |
| Cc1ccc(CN2CCc3ncnc(-c4ccc(F)cc4)c3CC2)o1 | -0.438% | 5.33% | 3.65% | 4.4% | -1.93% | -50.4% | 12.5% | -0.337% | 1.04% | 12.5% | -9.77% |
| Cc1cnn(CC2CCCN2CC(=O)N(C)CCC#N)c1 (configuration not stated) | -1.24% | -5.41% | -5.26% | 5.88% | -0.386% | -0.476% | 11.4% | -14.1% | -2.65% | -2.44% | 91.2% |
| CC(C)C(NC(=O)NCCNc1ccccn1)c1cccs1 (configuration not stated) | -6.06% | 18.2% | -14.7% | 6.36% | -0.187% | 4.98% | 10.8% | 8.29% | 9.71% | 26.8% | -7.99% |
| CNC(=O)[C@H]1C[C@@H]2CN(S(=O)(=O)c3ccccc3)C[C@@H]2N1C | -2.19% | -5.2% | 3.6% | 3.49% | -0.492% | -13.8% | 1.83% | 6.5% | 2.15% | -1.24% | 2.52% |
| COc1ccccc1OCc1cc(C(=O)N2C[C@H](O)[C@@H](N(C)C)C2)n[nH]1 | -3.86% | 6.94% | 0.606% | -3.31% | -1.46% | 0.442% | 11.9% | 9.72% | 2.1% | 2.56% | -2.07% |
| O=C(Nc1cnccn1)[C@@H]1COC[C@H]2CN(C3CCCC3)C[C@H]21 | -8.34% | 13.5% | -5.42% | 16.7% | 3.91% | 3.33% | 3.97% | -6.67% | 6.93% | 11% | -4.69% |
| Cc1cnn(C2CN(Cc3nc(-c4ccco4)no3)C2)c1 | -7.03% | 13% | 26.4% | 11.1% | 0.374% | -0.356% | 5.41% | 10.2% | 10.7% | 19.5% | -2.84% |
| Cc1nc(C)n(CC2CCCN2Cc2cscn2)n1 (configuration not stated) | -4.14% | 2.6% | 3.5% | 10.9% | 2.64% | -0.21% | -0.404% | -14.6% | 5.71% | 11.8% | -13.6% |
| CCC(=O)N1CCC2(CC1)COc1ccccc1S(=O)(=O)N(C)C2 | -4.24% | 16.2% | -6.69% | 20.9% | 1.27% | 2.23% | 9.7% | 7.17% | 7.53% | 18.5% | -11.2% |
| O=C(Nc1cccc(CN2CCOC2=O)c1)N1CCOCC1 | -1.28% | 1.39% | -4.85% | -10.5% | -4.76% | 3.09% | 12.6% | 2.75% | 2.1% | 7.69% | -2.72% |
| COc1ccc(C)cc1CN1CCCC1c1noc(C2CC2)n1 (configuration not stated) | -1.46% | -2.7% | -7.59% | -1.73% | 5.85% | -9.8% | 18.7% | 67.4% | 9.9% | 18.3% | -3.74% |
| CCc1nccn1C1CCCN(C(=O)c2cnn3ccc(C)nc23)C1 (configuration not stated) | -3.42% | -2.7% | -5.57% | 1.51% | -0.283% | -2% | 4.5% | 4.32% | 5.42% | -6.17% | -7.37% |
| CCS(=O)(=O)c1ccccc1N1CCC(NC(C)=O)CC1 | -2.22% | 21.6% | -1.79% | 2.67% | -5.11% | -4.25% | -19.4% | 11.3% | 6.93% | 13.4% | 0.794% |
| c1cnn(CCN2CCOC(Cn3cncn3)C2)c1 (configuration not stated) | -1.82% | 17.7% | -6.27% | -8.37% | -0.283% | 3.8% | 14.3% | -0.00724% | 10.3% | 24.1% | -9.31% |
